Experimental data published in PubChem BioAssay (NCATS).
Results filed as inconclusive are left out. Where a call stands in place of a potency, no number is given. Calls of active or inactive are those of the source. Calls come from the whole dose curve; as a rule, active = well fitted cell-killing curve with a large enough effect; inconclusive = small, poorly fitted or top-dose-only effect; inactive = flat fitted curve, though single readings scatter. Numbered stars: 1 amine (or outer) side, 2 acyl side, 3 side chain; on linkers, the order of the positions; unused ones are H or OH. Bridge positions count the residues as written; N and C are the ends. Square brackets hold non-standard residues; d marks the D form. Peptide text beside a SMILES is read from it. * marks the point of attachment. ξ: configuration not given here. X1 = CCCCCCCCCC(=O)[C@H](C(=O)[*:2])[C@@H]1CNC(=O)[C@@H](N[*:1])CS1; Phe(3R-OH) = O=C([C@@H](N[*:1])[C@H](O[*:3])c1ccccc1)[*:2]; NMeTrp(4-OMe) = CN[C@@H](Cc1c[nH]c2cccc(OC)c12)C(=O)O; ξThr(3R)(O-yl) = C[C@@H](O[*:3])C(N[*:1])C(=O)[*:2]; NMeThr(3ξ) = CN[C@H](C(=O)O)C(C)O; NMeL = CN[C@@H](CC(C)C)C(=O)O; NMeV = CN[C@H](C(=O)O)C(C)C; ξIle = CC[C@H](C)C(N)C(=O)O; Octanoyl = CCCCCCCC(=O)*; ξV = CC(C)C(N)C(=O)O

Test: HEK-293 Cancer Cell Toxicity qHTS against the NCATS CANVASS Library (AID 1347355); note: nearly all actives have a fitted effect of over 65% in size
Details: HEK-293 viability, CellTiter-Glo luminescence, 72 h; series mostly up to 46.1 µM
Description: Natural products and their derivatives continue to be wellsprings of nascent therapeutic potential. However, many laboratories have limited resources for biological evaluation, leaving their previously isolated or synthesized compounds largely or completely untested. To address this issue, the Canvass library of natural products was assembled (https://tripod.nih.gov/canvass), in collaboration with academic and industry researchers, for quantitative high-throughput screening (qHTS) across a diverse set of cell-based and biochemical assays. The pure (>85% purity by liquid chromatography/mass spectrometry [LC/MS]) Canvass library of 346 natural products were submitted by 45 academic laboratories and companies around the world. We collected pure natural products to circumvent deconvolution and structure elucidation due to time and resource limitations. The library was formatted into 1536-well plates and evaluated in 50 qHTS (in an 11-pnt concentration series) bioassays with broad scope of disease-relevant mechanisms. The resulting data set from 50 different assays was then systematically analyzed to identify overall trends and specific natural products with interesting biological activities. Reported herein are the results of each individual qHTS and their corresponding assay protocol. National Center for Advancing Translational Sciences (NCATS), Rockville, MD National Institute of Health (NIH), Bethesda, Maryland
Cancer Cell Toxicity COV-362, OV-KATE, OV-SAHO, UWB1.289, UWB1.289-WTBRCA1, HEK-293, HPAF-II, Panc-1005, SW1088, and U-118MG-screen protocol. 1. In a 1536 well, white solid bottom tissue culture plates (Corning 7494), corresponding cells (COV-362, OV-KATE, OV-SAHO, UWB1.289, UWB1.289-WTBRCA1, HEK-293, HPAF-II, Panc-1005, SW1088, or U-118MG) were dispensed in each well at a final concentration of 1000 cells / well (6uL volume) using the Multidrop Combi (Thermo Fisher Scientific) dispenser. 2. The plates were incubated for 4 hours at 37 degrees C/5% CO2/95% Rh. 3. Compounds were pin transferred (~23nL volume) via Wako Pin-tool (Wako Automation, Richmond VA) equipped with a 1536 pin head. The assay plates were treated with compounds in an 11-pnt concentration series with a final concentration range of […] to 85uM. 4. Bortezomib was used as a single dose control (0.5mM column 4, rows 1 - 32) at a final concentration of 1.9uM and as a 16pnt titration (1mM; 1:2 dilution; 16-points; n = 2; column 3, rows 1 - 32) with final concentration range of 0.1nM - 3.8uM. 5. The assay plates were incubated for 72 hours at 37 degrees C/5% CO2/95% Rh. 6. 3uL CellTiter-Glo detection reagent was then added to the plates (columns 2 - 48, rows 1 - 32) and incubated at room temperature for additional 15min. 7. Luminescence signal was acquired via the ViewLux plate reader (PerkinElmer) using a clear filter, 2 second exposure and 2x binning settings.
Potency is the fitted concentration of half-maximal effect.

Structure (SMILES) | Potency
C[C@@H]1C(=O)[C@]23CC[C@H]1C[C@]21O[C@H]2C(C)(C)C=CC(=O)[C@@]23COC1=O | inactive
C=C1C[C@@]23C=CC(=O)[C@@](C)(CCC(=O)Nc4c(OC5O[C@H](CO)[C@@H](O)[C@H](O)[C@H]5O)ccc(C(=O)O)c4O)C2C[C@@H]1CC3 (stereo not given in full) | inactive
Cc1cc(O)cc2oc(C[C@H](C)O)cc(=O)c12 | inactive
CO[C@@H]1[C@H](O)[C@@H](C)O[C@@H](OC[C@@H]2C(C)OC(=O)/C=C/[C@H](C)C(O[C@@H]3O[C@H](C)CC4(OC(=O)O[C@@H]4C)C3O)[C@@H](C)CC(C)C(=O)CC[C@H]3OC23)[C@@H]1OC (stereo not given in full) | inactive
CCCCCCCC(=O)N[C@@H](CC(C)C)C(=O)N[C@H](C=O)CCC(=O)O (Octanoyl-Leu-Glu-aldehyde) | inactive
C[C@]12CC[C@]3(C1)[C@H](CC2=O)CC(OC(=O)c1ccccc1)[C@H]1[C@@](CO)(C(=O)O)CCC[C@@]13C (stereo not given in full) | inactive
CN1CC[C@]2(c3cccc4c3N[C@@H]3N(C)CC[C@]43[C@@]34CCN(C)[C@@H]3Nc3c([C@]56CCN(C)[C@H]5Nc5ccccc56)cccc34)c3ccccc3N[C@H]12 | 2.96 µM (active)
COc1ccc([C@@H]2c3cc(OC)c(OC)cc3C(=O)C(C)C2C)cc1OC (stereo not given in full) | inactive
CC(=O)O[C@H]1CC[C@@]2(C)C(CC[C@]3(C)C2CC=C2C4CC(C)(C)CC[C@]4(C)CC[C@]23C)C1(C)C (stereo not given in full) | inactive
CN1C(=O)[C@]23SS[C@@]1(C)C(=O)N2[C@H]1Nc2ccccc2[C@]1(c1c[nH]c2ccccc12)[C@@H]3O | 0.743 µM (active)
C/C(=C\[C@H](C)C(=O)CCCC1CC(=O)NC(=O)C1)[C@@H]1OC(=O)/C=C/CC/C=C/C[C@@H](O)[C@@H]1C | 1.87 µM (active)
C=C1C(=O)O[C@H]2C[C@H](C)[C@@H]3CC(=O)C(C)=C3[C@H](O)[C@H]12 | 7.43 µM (active)
CN1CCc2cc3c(c4c2[C@H]1[C@@H](O)c1ccccc1-4)OCO3 | 23.5 µM (active)
O=Cc1ccc2n1C[C@@]1(C[C@H](O)[C@@H](CO)O1)OC2 | inactive
CC[C@H](C)C(NC(=O)[C@@H](NC)C(C)C)C(=O)NC1C(=O)N(C)[C@@H](C(C)O)C(=O)N[C@@H](C(C)C)C(=O)N(C)[C@@H](CC(C)C)C(=O)NC(C(C)C)C(=O)N(C)[C@@H](C(C)C)C(=O)N(C)[C@@H](Cc2c[nH]c3cccc(OC)c23)C(=O)N[C@@H](C(C)C)C(=O)N[C@@H]([C@H](O)c2ccccc2)C(=O)N[C@@H](C(C)C)C(=O)O[C@@H]1C (stereo partly drawn) (H-[NMeV][ξIle][ξThr(3R)(O-yl)][NMeThr(3ξ)]V[NMeL][ξV][NMeV][NMeTrp(4-OMe)]V[Phe(3R-OH)]V; ester 3-C) | inactive
COc1cc(/C=C2/C(=O)N(c3ccc(O)cc3C(=O)O)[C@H](c3ccc(O)c(OC)c3)C2C(=O)Nc2ccc(O)cc2C(=O)O)ccc1O (stereo not given in full) | inactive
COc1cc(O)c2c3c(c(O)cc(C)c13)C(=O)OC2 | inactive
C=C1[C@H]2CC[C@@]3(C=CC(=O)[C@@](C)(CCC(=O)Nc4c(O)ccc(C(=O)O)c4O)C3C2)[C@H]1O (stereo not given in full) | inactive
CCC[C@@H](C)/C=C(\C)[C@H](O)[C@H](C)/C=C/CC[C@@H](O)[C@H](C)[C@H](O)[C@H](C)[C@H](O)[C@H](C)[C@H]1O[C@H]([C@H](C)C(=O)O)CC[C@@H]1C | 14.8 µM (active)
C[C@H]1C[C@@H]([C@@H]2CC[C@]34O[C@H](CC[C@@]35C[C@H](C)C(=O)O5)CN24)OC1=O | inactive

Structure (SMILES) | Potency
COC1C(O)C(OC(N)=O)C(Oc2ccc3c(O)c(NC(=O)c4ccc(O)c(CC=C(C)C)c4)c(=O)oc3c2C)OC1(C)C (stereo not given) | inactive
O=c1cc(-c2ccc(O)c(O[C@@H]3O[C@H](CO)[C@@H](O)[C@H](O)[C@H]3O)c2)oc2cc(O[C@@H]3O[C@H](CO)[C@@H](O)[C@H](O)[C@H]3O)cc(O)c12 | inactive
CC1C(=O)C23CCC1C[C@]21O[C@@H]2C(C)(C)C=CC(=O)[C@@]23COC1=O (stereo not given in full) | inactive
O=C(OC1Cc2c(O)cc(O)cc2OC1c1cc(O)c(O)c(O)c1)c1cc(O)c(O)c(O)c1 (stereo not given) | inactive
C[C@@H](CCC[C@]1(C)C(=O)C=C[C@]23C[C@H]4C[C@H](O[C@@]4(C)C2)C31)C(=O)N[C@@H](CO)C(=O)O (stereo not given in full) | inactive
OCc1ccc2ocnc2c1 | inactive
C=CC(C)(C)C(=O)[C@@H](C)[C@@H]1CC[C@](C)(C=C)O1 | inactive
O=C(O)[C@@]12COC3(O)C1CCN1CC[C@H]3[C@@H]1c1c2[nH]c2ccccc12 | inactive
CC1(C)C=Cc2c(ccc3c2OC[C@@H](c2ccc(O)cc2O)C3)O1 | inactive
CO[C@H]1/C=C/CC[C@@H](S[C@@H]2O[C@H](CO)[C@@H](O)[C@H](O)[C@H]2O)CC(=O)O[C@@H](/C(C)=C/[C@H](C)C(=O)CCCC2CC(=O)NC(=O)C2)[C@@H](C)[C@@H]1O | 1.87 µM (active)
CCCCCC[C@H](CCCCC[C@@H](O)C(N)=O)OC(=O)[C@@H]1CC=CN1C(=O)c1ccccc1O | inactive
COc1ccc2cc(NC(=O)C3=NO[C@H]4[C@H](O)C=C[C@@H](Cl)[C@@]4(O)C3)c(=O)oc2c1OC | inactive
CNc1ccc(Cl)cc1C(=O)OC[C@]1(C)[C@H]2CC[C@]3(C)[C@@H](C[C@@H](OC)[C@H](C)[C@H]3C3=C(O)C(=O)OC3O)[C@]2(C)CC[C@H]1O (stereo not given in full) | inactive
C=CC(=C)CC[C@]1(C)[C@H]2C[C@H](OC(=O)C(C)CC)C=C3[C@H](OC(C)=O)O[C@H](OC(C)=O)[C@@]32[C@H](OC)C[C@@H]1C (stereo not given in full) | 4.29 µM (active)
CCCCCCCCCCCCCCCC(=O)OC/C=C(\C)CCCC(C)CC(C)C(C)C (stereo not given) | inactive
C/C=C/C=C/C1(O)C2C=C3C(=O)CC45C(=O)C(O)=C(C)C(=O)C4C1C1(C(=O)C(O)=C(C)C(=O)C351)C2C (stereo not given) | inactive
C=C(C)CC[C@H](Cc1c(O)cc(O)c2c1O[C@H](c1ccc(O)cc1O)CC2=O)C(=C)C | inactive
C=C1C(=O)O[C@H]2[C@H]1CC/C(CO)=C\CC[C@@]1(C)O[C@@H]21 | 5.9 µM (active)
CCCCCCCCCC(=O)[C@@H]1C(=O)N[C@@H](CC(C)C)C(=O)N[C@H](C)C(=O)N2CCC[C@H]2C(=O)N[C@@H](C(C)C)C(=O)N[C@H]2CS[C@H]1CNC2=O (cyclo(L[dA]PV[X1])) | inactive
CC1=CC[C@@]2(C[C@@H]1O)[C@@H](C(=O)O)CC[C@H]2C(C)C | inactive
